Some test systems named below: K-562 leukemia; MALME-3M melanoma; MDA-MB-231 breast; SF-268 CNS; SF-295 CNS; SF-539 CNS; UACC-257 melanoma; M14 melanoma; HCT-15 colon; HT29 colon; SNB-75 CNS; SNB-19 CNS; U251 CNS; SK-MEL-5 melanoma; UACC-62 melanoma; LOX IMVI melanoma; SK-MEL-28 melanoma; SK-MEL-2 melanoma; PC-3 prostate.
Assay in all cases: NCI-60 one-dose screen, 48 h (100 = growth as untreated, 0 = no growth, -100 = all killed)
Details in all cases: 10 µM unless noted

Compounds without any hit were thinned out: in the full panel of roughly 83,000, 20% have a hit.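 Plates (96-well) were seeded with cells, treated with compound at one concentration, and incubated for 48 hours before percent growth was determined.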 Values without a mark were called inactive. Active and inactive are the calls of the source. The calls were made as follows: active = growth percent below 10; inactive = the rest.

`O=C1OCCCCCCCCCC#Cc2ccccc21`: the growth was 94.2% in the test with K-562 leukemia; 146% in the test with MALME-3M melanoma; 110% in the test with MDA-MB-231 breast; 182% with SF-268 CNS; 151% with SF-295 CNS; 105% with SF-539 CNS. Also, the growth was 124% in the test on UACC-257 melanoma; 109% with M14 melanoma; 109% in the test with HCT-15 colon; 70.8% with HT29 colon; 88.7% in the test on SNB-75 CNS; 98.6% in the test on SNB-19 CNS. The growth in the test on U251 CNS was 115%; with SK-MEL-5 melanoma, 89%; in the test with UACC-62 melanoma, 99.2%; in the test on LOX IMVI melanoma, 140%; in the test with SK-MEL-28 melanoma, 110%; in the test on SK-MEL-2 melanoma it was 109%.
Take `COc1ccc(Nc2nccc(N3CCN(c4c5ccc(Cl)cc5nc5ccc(OC)cc45)CC3)n2)cc1`: the growth in the test with K-562 leukemia is 25.4%; in the test with MALME-3M melanoma, 46%; in the test on MDA-MB-231 breast, 61.3%; in the test on SF-268 CNS it was 66.7%; in the test with SF-295 CNS, 78.6%; with SF-539 CNS it was 92.8%. Further, the growth with UACC-257 melanoma is 102%; in the test on M14 melanoma, 88.4%; with HCT-15 colon, 36.9%; in the test on HT29 colon, 44.6%; in the test with SNB-75 CNS, 67.5%; with SNB-19 CNS, 92.2%. Also, the growth was 57.9% with PC-3 prostate, 76.4% in the test on UACC-62 melanoma and 105% with SK-MEL-28 melanoma.
For `C/C(=C\CCc1ccsc1)CC/C=C(\C)CCCN1CCC(CO)CC1`, the growth was -51.4% (active) with K-562 leukemia; -66.9% (active) in the test with MALME-3M melanoma; 19.6% in the test with MDA-MB-231 breast; 60.6% with SF-268 CNS; 7.65% (active) in the test with SF-295 CNS; 9.87% (active) in the test with SF-539 CNS. The growth in the test on UACC-257 melanoma was -32.4% (active); with M14 melanoma, -47.4% (active); with HCT-15 colon it was 0.233% (active); in the test on HT29 colon, -42.6% (active); in the test with SNB-75 CNS, 41.1%; with SNB-19 CNS it was 52.6%. Besides, the growth with U251 CNS was -3.53% (active); in the test with PC-3 prostate it was 41.2%; with UACC-62 melanoma, -83.4% (active); with SK-MEL-28 melanoma, 9.39% (active).
In the case of `C/C(=C\CCc1ccsc1)CC/C=C(\C)CCCN1CCN(CCO)CC1`, the growth with K-562 leukemia is -27.4% (active); with MALME-3M melanoma, -14.4% (active); with MDA-MB-231 breast it was 27%; in the test with SF-268 CNS, 71.7%; in the test with SF-295 CNS, 35.9%; in the test on SF-539 CNS, 57.8%. Also, the growth is 11.4% in the test with UACC-257 melanoma; 14.2% with M14 melanoma; -22.2% (active) with HCT-15 colon; -34.4% (active) in the test on HT29 colon; 42.7% in the test with SNB-75 CNS; 64% with SNB-19 CNS. Moreover, the growth with U251 CNS is 6.55% (active); in the test with PC-3 prostate, 55.3%; in the test on UACC-62 melanoma it was -73.9% (active); in the test with SK-MEL-28 melanoma it was 58.1%.
Take `C/C(=C\CCc1ccoc1)CC/C=C(\C)CCCN1CCC(CO)CC1`: the growth in the test on K-562 leukemia was -15.8% (active); in the test with MALME-3M melanoma it was 11%; in the test on MDA-MB-231 breast, 50%; in the test on SF-268 CNS it was 79.2%; with SF-295 CNS it was 47.4%; with SF-539 CNS it was 48.9%. The growth was 49% in the test with UACC-257 melanoma; 36.3% in the test on M14 melanoma; 25.5% in the test with HCT-15 colon; 6.48% (active) with HT29 colon; 36.4% with SNB-75 CNS; 76.2% with SNB-19 CNS. Moreover, the growth is 40% with U251 CNS, 57.8% with PC-3 prostate, -63.3% (active) with UACC-62 melanoma and 56.3% with SK-MEL-28 melanoma.
As to `c1cnc2ccc3ncccc3c2c1`, the growth is 106% with K-562 leukemia; 146% in the test on MALME-3M melanoma; 114% with MDA-MB-231 breast; 107% with SF-268 CNS; 113% in the test on SF-295 CNS; 104% in the test with SF-539 CNS. The growth was 83.5% in the test with UACC-257 melanoma; 99.8% with M14 melanoma; 108% with HCT-15 colon; 113% in the test with HT29 colon; 89.5% in the test with SNB-75 CNS; 104% with U251 CNS. Also, the growth in the test on SK-MEL-5 melanoma is 106%; with UACC-62 melanoma, 99.2%; in the test on LOX IMVI melanoma, 97.9%; in the test on SK-MEL-28 melanoma, 85.5%.
For the compound `COc1ccc(/C(=C2\O[C@@H]([C@H](O)CO)[C@H]3OC(C)(C)O[C@@H]23)c2cc(OC)c(OC)c(OC)c2)cc1O`, the growth in the test on K-562 leukemia was 12.6%; in the test with MALME-3M melanoma, 75.7%; in the test with MDA-MB-231 breast, 97%; with SF-268 CNS it was 71.1%; in the test with SF-295 CNS, 92.5%; with SF-539 CNS, 68.2%. Further, the growth in the test on UACC-257 melanoma is 97.9%; in the test with M14 melanoma it was 47.7%; in the test on HCT-15 colon, 62.2%; with HT29 colon it was 111%; with SNB-75 CNS, 55.9%; with SNB-19 CNS it was 76.8%. Moreover, the growth in the test with U251 CNS was 90.6%; in the test on PC-3 prostate, 51.8%; with SK-MEL-5 melanoma, 74.3%; in the test with UACC-62 melanoma, 95.1%; with SK-MEL-2 melanoma, 77.5%.
As to `Nc1nc2ncc(CCNc3ccc(C(=O)NC(CCC(=O)O)C(=O)O)cc3)nc2c(=O)[nH]1` (stereo not drawn), the growth was 127% in the test on K-562 leukemia; 118% with MALME-3M melanoma; 115% with MDA-MB-231 breast; 110% in the test on SF-268 CNS; 113% in the test on SF-295 CNS; 94.3% in the test with SF-539 CNS. The growth was 75.2% in the test with UACC-257 melanoma; 114% in the test with M14 melanoma; 98.2% in the test with HCT-15 colon; 109% in the test with HT29 colon; 81.3% in the test with SNB-75 CNS; 111% in the test on SNB-19 CNS. Moreover, the growth was 100% with U251 CNS; 106% in the test with PC-3 prostate; 98.9% with SK-MEL-5 melanoma; 99.6% with UACC-62 melanoma; 98.3% with LOX IMVI melanoma; 125% in the test with SK-MEL-28 melanoma. For the same compound, in the test with SK-MEL-2 melanoma, the growth was 2.9% (active).
Regarding `CCN1C(=O)c2ccc3c4c(ccc(c24)C1=O)C(=O)N(CCCNCc1ccccc1OC)C3=O`, the growth in the test with K-562 leukemia is -36% (active); with MALME-3M melanoma it was -87.6% (active); in the test with MDA-MB-231 breast, 2.92% (active); with SF-268 CNS, -15.5% (active); in the test on SF-295 CNS it was -69.8% (active); in the test with SF-539 CNS it was -96.4% (active). Also, the growth with UACC-257 melanoma is -88.6% (active); with M14 melanoma, -92.8% (active); in the test on HT29 colon, -48.8% (active); with SNB-75 CNS, -71.5% (active); with SNB-19 CNS it was -64.1% (active); in the test on U251 CNS, -86.3% (active). For the same compound, the growth with PC-3 prostate is 0.702% (active); in the test on UACC-62 melanoma, -88.3% (active); with SK-MEL-28 melanoma, 3.31% (active).

For the origin of these results see PubChem BioAssay (NCI).
